PubChem BioAssay (Tox21)
“And” between values parts separate entries of the source, which are not always exact repeats. Identical values can stand only once. Inconclusive results are not listed. Entries that show only a call come without a potency. The source made the active and inactive calls. The call rests on the fitted dose curve; in most records, active means well fitted cell-killing curve with a large enough effect in the repeat runs; inconclusive means weak or mixed curves, or effect the other way; inactive means no such curve, though single readings can be large or run the other way. Positions of bridges follow the written chain, without caps; N, C: chain ends. Non-standard residues stand in square brackets, D forms with d. Residues, ends and D or L forms follow the SMILES beside them. *: point of attachment. Dab(CH2SO3H) = N[C@@H](CCNCS(=O)(=O)O)C(=O)O; X3 = CC[C@@H](C)CCCCC(=O)*; Dab = NCC[C@H](N)C(=O)O

Test: qHTS assay to identify small molecule antagonists of the glucocorticoid receptor (GR) signaling pathway - cell viability counter screen (AID 720693); further: nearly all actives have a fitted effect of over 55% in size
Conditions: GR-bla HeLa viability, CellTiter-Glo luminescence, 18 h, with 5 nM dexamethasone present; series mostly up to 58.5 µM

Q: Which Potency does the source give for CCC(NC(C)C)C(O)c1ccc(O)c(O)c1 (stereo not given) here?
A: inactive

Q: With CCCCCCCCCC[N+](C)(CCCCCCCCCC)CCC[Si](OC)(OC)OC as the molecule, how does the Potency read?
A: inactive

Q: Which Potency does the source give for O=C1CCC(c2ccc(-n3ccnc3)cc2)=NN1 here?
A: inactive

Test: qHTS assay for identifying genotoxic compounds that show differential cytotoxicity against isogenic chicken DT40 cell lines with known DNA damage response pathways - wild type cell line (AID 743012); further: nearly all actives have a fitted effect of over 60% in size; further: potency means the concentration at half of the fitted maximal effect
Conditions: DT40 wild type chicken cells viability, CellTiter-Glo, 40 h; series mostly up to 68.4 µM
In short: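 CellTiter-Glo luminescence readout of viability in wild type DT40 cells after 40 h compound exposure at 37 C/5% CO2; 300 cells/well; reagent incubated 30 min at room temperature before reading.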

Q: With CC[C@H]1OC(=O)[C@H](C)C(=O)[C@H](C)[C@@H](O[C@@H]2O[C@H](C)C[C@H](N(C)C)[C@H]2O)[C@](C)(OC)C[C@@H](C)C(=O)[C@H](C)[C@H]2N(CCCCn3cnc(-c4cccnc4)c3)C(=O)O[C@]12C as the molecule, how does the Potency read?
A: 4.22 µM (active)

Q: With COc1cccc2c1[C@@H]1CN(CCCCn3c(=O)[nH]c4c(sc5ncc(-c6ccccc6)nc54)c3=O)C[C@@H]1CO2 as the molecule, how does the Potency read?
A: 13.3 µM (active)

Q: With O=P(O)(O)OP(=O)(O)OP(=O)(O)O as the molecule, how does the Potency read?
A: inactive

Q: For NC[C@@H]1CC[C@@H](N)[C@@H](O[C@H]2[C@H](O)[C@@H](O[C@H]3O[C@H](CO)[C@@H](O)[C@H](N)[C@H]3O)[C@H](N)C[C@@H]2N)O1, which Potency is on record?
A: inactive

Q: For CC(=O)OCC(=O)[C@@]1(O)CC[C@H]2[C@@H]3CCC4=CC(=O)CC[C@]4(C)C3=CC[C@@]21C, which Potency is on record?
A: inactive

Q: For CN1CCN(CCCN2c3ccccc3Sc3ccc(Cl)cc32)CC1, which Potency is on record?
A: 5.96 µM (active)

Q: For CN1CC[C@H](c2c(O)cc(O)c3c(=O)cc(-c4ccccc4Cl)oc23)[C@H](O)C1, which Potency is on record?
A: 0.106 µM (active)

Q: With COc1c(Br)cc(Br)c(C)c1Br as the molecule, how does the Potency read?
A: inactive

Q: With CC12CCC(C[N+](C)(CCC[N+](C)(C)C)C1)C2(C)C (stereo not given) as the molecule, how does the Potency read?
A: inactive

Q: With O=C1c2c(O)cccc2[C@H]([C@@H]2O[C@H](CO)[C@@H](O)[C@H](O)[C@H]2O)c2cc(CO)cc(O)c21 as the molecule, how does the Potency read?
A: inactive

Q: For NCC(O)CC(=O)O (stereo not given), which Potency is on record?
A: inactive

Q: With CCOc1ccc(S(=O)(=O)O)c2cccnc12 as the molecule, how does the Potency read?
A: inactive

Q: For CC12CCC(C1)C(C)(C)C2=O (stereo not given), which Potency is on record?
A: inactive

Q: Which Potency does the source give for CN1C(=O)C[C@@H](C(=O)N[C@@H](Cc2cnc[nH]2)C(=O)N2CCC[C@H]2C(N)=O)NC1=O here?
A: inactive

Q: For NC[C@H]1O[C@H](O[C@H]2[C@H](O)[C@@H](O[C@H]3O[C@H](CO)[C@@H](O)[C@H](N)[C@H]3O)[C@H](N)C[C@@H]2N)[C@H](N)C[C@@H]1O, which Potency is on record?
A: inactive

Q: Which Potency does the source give for NCC[C@H](O)C(=O)N[C@@H]1C[C@H](N)[C@@H](O[C@H]2O[C@H](CN)CC[C@H]2N)[C@H](O)[C@H]1O[C@H]1O[C@H](CO)[C@@H](O)[C@H](N)[C@H]1O here?
A: inactive

Q: For CC1(C)S[C@@H]2[C@H](NC(=O)[C@@H](NC(=O)N3CCNC3=O)c3ccccc3)C(=O)N2[C@H]1C(=O)O, which Potency is on record?
A: inactive

Q: For C=CC[N@@+]12CC[C@@]34c5ccccc5N5/C=C6/[C@H]7C[C@H]8[C@@]9(CC[N@@+]8(CC=C)C/C7=C/CO)c7ccccc7N(/C=C(/[C@@H](C[C@@H]31)/C(=C\CO)C2)[C@H]54)[C@@H]69, which Potency is on record?
A: inactive

Q: For CC(C)Cc1ccc([C@H](C)C(=O)O)cc1, which Potency is on record?
A: inactive

Q: For COc1cc2c(cc1OC)[C@@H](Cc1cc(OC)c(OC)c(OC)c1)[N+](C)(CCCOC(=O)CC/C=C/CCC(=O)OCCC[N+]1(C)CCc3cc(OC)c(OC)cc3[C@H]1Cc1cc(OC)c(OC)c(OC)c1)CC2 (stereo not given in full), which Potency is on record?
A: inactive

Q: Which Potency does the source give for FC(F)(F)C(F)(F)C(F)(F)C(F)(F)C(F)(F)F here?
A: inactive

Q: With COc1ccc(/C=N/NC(=O)c2ccncc2)c(C(=O)O)c1OC as the molecule, how does the Potency read?
A: inactive

Q: With C[C@]12O[C@H](C[C@]1(O)CO)n1c3ccccc3c3c4c(c5c6ccccc6n2c5c31)CNC4=O as the molecule, how does the Potency read?
A: 0.237 µM (active)

Q: Which Potency does the source give for Cc1cc(-c2ccc(N=Nc3ccc4c(S(=O)(=O)O)cc(S(=O)(=O)O)c(N)c4c3O)c(C)c2)ccc1N=Nc1ccc2c(S(=O)(=O)O)cc(S(=O)(=O)O)c(N)c2c1O here?
A: 23.7 µM (active)

Q: With CC[N+](CC)(CC)CCC(O)(c1ccccc1)C1CCCCC1 (stereo not given) as the molecule, how does the Potency read?
A: inactive

Q: For CC(C)c1ncc([N+](=O)[O-])n1C, which Potency is on record?
A: inactive

Q: Which Potency does the source give for CC[C@H](C)C(=O)O[C@H]1CCC=C2C=C[C@H](C)[C@H](CC[C@@H]3C[C@@H](O)CC(=O)O3)[C@H]21 here?
A: 2.98 µM (active)

Q: For CCN(CC)CCNC(=O)c1ccc(NS(C)(=O)=O)cc1, which Potency is on record?
A: inactive

Q: With CN(C)CCc1c[nH]c2ccc(Cn3cncn3)cc12 as the molecule, how does the Potency read?
A: inactive

Q: With C=C1C(=C/C=C2\CCC[C@]3(C)[C@@H]([C@H](C)CCCC(C)C)CC[C@@H]23)C[C@@H](O)C[C@@H]1O as the molecule, how does the Potency read?
A: 5.96 µM (active)

Q: Which Potency does the source give for C/C=C/C1=C(C(=O)O)N2C(=O)[C@@H](NC(=O)[C@H](N)c3ccc(O)cc3)[C@H]2SC1 here?
A: inactive

Q: With O=C1C2CC3CC1CC(O)(C3)C2 as the molecule, how does the Potency read?
A: inactive

Q: For COC(=O)C[C@](O)(CCCC(C)(C)O)C(=O)O[C@@H]1C(OC)=CC23CCCN2CCc2cc4c(cc2[C@H]13)OCO4 (stereo not given in full), which Potency is on record?
A: 29.8 nM (active) and 23.7 nM (active)

Q: With CC[C@@H](C)CCCCC(=O)N[C@@H](CCNCS(=O)(=O)O)C(=O)N[C@H](C(=O)N[C@@H](CCNCS(=O)(=O)O)C(=O)N[C@H]1CCNC(=O)[C@H]([C@@H](C)O)NC(=O)[C@H](CCNCS(=O)(=O)O)NC(=O)[C@H](CCNCS(=O)(=O)O)NC(=O)[C@H](CC(C)C)NC(=O)[C@@H](CC(C)C)NC(=O)[C@H](CCNCS(=O)(=O)O)NC1=O)[C@@H](C)O (X3-[Dab(CH2SO3H)]T[Dab(CH2SO3H)][Dab][Dab(CH2SO3H)][dL]L[Dab(CH2SO3H)][Dab(CH2SO3H)]T; lactam 4-C) as the molecule, how does the Potency read?
A: 23.7 µM (active)

Q: With CCC(NC(C)C)C(O)c1ccc(O)c(O)c1 (stereo not given) as the molecule, how does the Potency read?
A: inactive

Q: With CCCCCCCCCC[N+](C)(CCCCCCCCCC)CCC[Si](OC)(OC)OC as the molecule, how does the Potency read?
A: 5.45 µM (active)

Q: With O=C1CCC(c2ccc(-n3ccnc3)cc2)=NN1 as the molecule, how does the Potency read?
A: inactive
